Results from PubChem BioAssay (Tox21).
Results filed as inconclusive are left out. A call without a number means that no potency is given here. Values without a mark were called inactive. Active and inactive are the calls of the source. The call rests on the fitted dose curve; in most records, active means well fitted cell-killing curve with a large enough effect in the repeat runs; inconclusive means weak or mixed curves, or effect the other way; inactive means flat fitted curve, though single readings scatter.

Assay: qHTS assay to identify small molecule agonists of the constitutive androstane receptor (CAR) signaling pathway - cell viability counter screen (AID 1224836); further: nearly all actives have a fitted effect of over 45% in size
Details: HepG2-CYP2B6-hCAR viability, CellTiter-Fluor, 23 h, PK11195 added to every well; series mostly up to 92.4 µM
Description: U.S. Tox21 Program National Center for Advancing Translational Sciences [NCATS] NIH Chemical Genomics Center [NCGC] U.S. Environmental Protection Agency [EPA] National Institutes of Environmental Health Sciences [NIEHS] National Toxicology Program [NTP] U.S. Food and Drug Administration [FDA] Tox21 Assay Overview: The constitutive androstane receptor (CAR) is a nuclear receptor which regulates multiple drug metabolizing enzymes (DMEs) and transporters. Activating CAR will generally increase the transcription and subsequent translation of CYP2B6 and CYP3A4. These two DMEs represent about 50% of the drug metabolizing potential in the body. […] Recently, there have also been studies performed indicating CARs role in energy metabolism and cancer therapy. Therefore, inducing CARs activity could have a potential effect on diabetes and cancer. Identifying environmental toxins and compounds which modulate CAR, through the use of the Tox21 10K compound collection, will be an important step in determining the toxicity and potential therapeutic effects these factors will have on the human body. To differentiate true CAR agonists from cytotoxic substances, the assay is multiplexed with a cell viability assay.
Tox21 Assay Protocol Summary: A double-stable (hCAR and CYP2B6-2.2kb) transfected cell line, derived from human hepatoma (HepG2) cells, was utilized for the duration of the quantitative high-throughput screens. The HepG2-CYP2B6-hCAR cells were dispensed at 2500 cells/4 uL/well in 1536-well white solid bottom plates using a Multidrop Combi. After the assay plates were incubated at 37 C/5% CO2 for 4 hrs, 23 nL of compounds at 15 concentrations (from 5-48 columns) or positive control (from 1 to 4 columns) were transferred to the assay plates using a Pintool station. One uL of PK11195 (final concentration = 0.75 uM) was added, using a Flying Reagent Dispenser, inside each well. After a 23 hr incubation period at 37 C/5% CO2, 1 uL of CellTiter-Fluor reagent was added into each well of the assay plates using a Flying Reagent Dispenser. The fluorescence intensity in the plates was then measured using a ViewLux plate reader.

Compound	Potency	viability change, negative = cytotoxic
CN(C)C(=O)CNC(=O)Cc1ccccc1	inactive	–
NC(CO)C(=O)NNCc1ccc(O)c(O)c1O (stereo not given)	inactive	–
CCCCCCCCC(=O)Cl	inactive	–
CCCC/C=C/C=C\C=O	inactive	–
COc1ccc(Br)c(C)c1	inactive	–
CCc1ccc(C=O)cc1	inactive	–
CCOC(=O)c1ccc(OC(=O)CCCCCN=C(N)N)cc1	inactive	–
CC(C)NCC(O)COc1ccc(COCCOC(C)C)cc1 (stereo not given)	inactive	–
Cc1cccc(C)c1NC(=O)c1ccccc1C(=O)O	inactive	–
CN1C(C)(C)CCCC1(C)C	inactive	–
CC(C)CCCC(C)(C)O	inactive	–
CC(C)CCCCOC(=O)c1ccccc1C(=O)OCCCCC(C)C	inactive	–
OCCN(CCO)c1cccc(Cl)c1	inactive	–
Cc1ccc(S(=O)(=O)O)c(C)c1	inactive	–
CCCC(=O)C(C)=O	inactive	–
C[C@@H](O)[C@H]1C(=O)N2C(C(=O)O)=C(SCCN=CN)C[C@H]12	inactive	–
CC(C)(C)c1nnc(NS(=O)(=O)c2ccc(N)cc2)s1	inactive	–
C[Si](C)=O	–	2.34% [at 8.39 µM]
CCCCCCCCCCl	inactive	–
c1ccc2c(c1)ccc1c3ccccc3ccc21	inactive	–

Compound	Potency	viability change, negative = cytotoxic
CC(N)C(=O)OC(C)(C)Cc1ccc(Cl)cc1 (stereo not given)	inactive	–
C=Cc1ccccn1	inactive	–
NCCS	inactive	–
CC(=O)CCCCn1c(=O)c2c(ncn2C)n(C)c1=O	inactive	–
CCCC/C=C\CCCCCCCCCC=O	inactive	–
O=C(O)Cc1ccc(Cl)cc1Cl	inactive	–
Nc1ccc(S(=O)(=O)Nc2ccc(Cl)nn2)cc1	inactive	–
CCOC(=O)CC(=O)c1ccccc1	inactive	–
CC(=O)c1ccc2c(c1)Cc1ccccc1-2	inactive	–
On1nnc2ccccc21	inactive	–
CC(CC=O)CCCC(C)(C)O (stereo not given)	inactive	–
CCN(CC)CC(=O)Nc1c(C)cccc1C	inactive	–
C=C(C)C(=O)OCc1ccccc1	inactive	–
O=C(/N=N/C(=O)OCc1ccccc1)OCc1ccccc1	inactive	–
O=S(=O)(O)CCN1CCN(CCO)CC1	inactive	–
CC(CN)CC(C)(C)CCN (stereo not given)	inactive	–
O=S(O)(O)=S	–	1.44% [at 8.39 µM]
O=C(O)c1cc(Br)c(O)c(Br)c1	inactive	–
CCCCCCOc1ccccc1C(N)=O	inactive	–
C#CC(C)N(C)C(=O)Nc1ccc(Cl)cc1 (stereo not given)	inactive	–
